Compounds without any hit were thinned out: in the full panel of roughly 83,000, 20% have a hit.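 Growth was measured after 48 h exposure to one concentration of compound in 96-well plates. Values under 10 count as active.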 A number with no mark means an inactive call. Activity calls are given as the source filed them.

This assay deals with SNB-75 CNS. Kind of assay: NCI-60 one-dose screen, 48 h (100 = growth as untreated, 0 = no growth, -100 = all killed). Particulars: 10 µM. The protocol:
Growth inhibition of the SNB-75 human tumor cell line is measured as a screen for anti-cancer activity. Cells are grown in 96 well plates and exposed to the test compound for 48 hours. Compounds are tested at a single concentration, which is 10^-5 M for most compounds. The reported endpoint is percent growth (GI% or GIPRCNT), where numbers from 0 - 100% represent growth inhibition, and numbers from -100% - 0 represent cell death. For example, a value of 40 represents 60% growth inhibition. A value of 0 means no net growth occurred over the course of the experiment. A value of -40 indicates 40% of cells at the beginning of the experiment died by the end of the experiment. A value of -100 means all cells are dead at the end of the experiment.
NCI-60 Human Tumor Cell Lines Screen was performed using the standard one-dose NCI protocol, which is described in more detail at https://dtp.cancer.gov/discovery_development/nci-60/default.htm.
Compounds with GIPRCNT values below 10 were considered active. Activity score was based on GIPRCNT using the following formula: […]
Score is 0 for GIPRCNT values of 100 or above, 50 for GIPRCNT values of 0, and 100 for GIPRCNT values of -100.
As to `C[C@H](NC(=O)[C@@H]1CSSC[C@@H](NC(=O)Cc2nc3ccccc3cc2O)C(=O)NCC(=O)N1C)c1ccccc1`, the growth is 150%.

On to `C=CCn1c(C)nc2cc(Nc3nc(Nc4ccc5nc(C)n(CC=C)c5c4)c4ccccc4n3)ccc21`, for which the growth was -96.7% (active).

With `COc1ccc(CSc2nc3cc(OC)c(OC)cc3c(=O)n2-c2ccc(OC)cc2OC)cc1`, the growth is 90.3%.

As to `C=CCOc1ccc2c(c1)CC=C1[C@@H]2CC[C@]2(C)C(=O)/C(=N/O)C[C@@H]12`, the growth is 115%.

As for `CC1(C)CC(OCCCC[P+](c2ccccc2)(c2ccccc2)c2ccccc2)CC(C)(C)N1O`, the growth was -3.17% (active).

Regarding `CCC(OC(=O)CC(C)C)c1ccccc1` (stereo not given), the growth was 91.1%.

Consider `Cc1cc(/C=C2\SC(=Nc3ccccc3)N(C3CCCC3)C2=O)c(C)n1-c1ccc(Cl)cc1`, for which the growth was -51.3% (active).

For `c1ccc(CNc2nc(Nc3ccc(-c4nc5ccccc5[nH]4)cc3)c3cn[nH]c3n2)cc1`, the growth is 33%.

On to `Nc1nc(SCC#CCCl)c2[nH]cnc2n1`, for which the growth was 63%.

As for `CCN(CC)CCOC(=O)c1ccc(N=Nc2ccc(O)c(OC)c2)cc1`, the growth was 89.3%.

As for `O=C(NC1CCN(Cc2ccccc2)CC1)c1cc(-c2ccncc2)nc2ccc(Cl)cc12`, the growth was 68.7%.

Consider `O=C(NCCc1nccs1)c1cnc2c(S)cccc2c1`, for which the growth is 44.1%.

Regarding `COc1cc(C2c3cc4c(cc3C(O)C(CO)C2CO)OCO4)cc(OC)c1OC` (stereo not given), the growth is -4.31% (active).

As for `CCOC(=S)Sc1ccc([N+](=O)[O-])cc1[N+](=O)[O-]`, the growth was 99.5%.

Consider `CCN(CC)CC(O)CNc1ccnc2cc(Cl)c(Cl)cc12` (stereo not given), for which the growth is 92.9%.

Take `Cc1ccccc1C1=N[C@@H](Cc2ccccc2)C(=O)c2c(nc3ccccn23)N1`: the growth was 70.8%.

As for `Nc1c(C(=O)Nc2ccccc2F)sc2nc3c(cc12)C(=O)CCC3`, the growth was 13.7%.

In the case of `O=C(O)CNS(=O)(=O)c1ccc(OCCOc2ccc(S(=O)(=O)NCC(=O)O)cc2)cc1`, the growth was 97.2%.

Regarding `CCNC1(NC#N)CCCCC1`, the growth was 91.2%.

In the case of `COc1cc(Nc2ccnc(N3CCN(c4ccnc5cc(Cl)ccc45)CC3)n2)cc(OC)c1`, the growth is -13.9% (active).

Take `COc1cc(C2C=C(c3ccc(Cl)c(Cl)c3)N=C3SC(C)=CN32)cc(OC)c1OC` (stereo not given): the growth is 81.7%.

Turning to `NC(N)=NS(=O)(=O)c1ccc(Nc2ccc3nnc(-c4ccncc4)n3n2)cc1`, the growth is 90.4%.

Regarding `Cc1cc(C)c2nc(C)c(C)[n+]([O-])c2c1`, the growth is 84.1%.

In the case of `O=C(Nc1cccc(-c2nc3ccccc3[nH]2)c1)c1cccc(NC(=O)c2ccco2)c1`, the growth is 72.2%.

As to `CCOC(=O)Nc1ccc2c(c1)C(=O)N(CC)c1ccccc1O2`, the growth was 27.3%.

In the case of `CCC1(C)OC(=O)NC1=O` (stereo not given), the growth was 100%.

`COc1cc2c3c(cccc3c1)C(=O)N(CCN1CCCC1)C2=O`: the growth was 23.5%.

As to `CCOC(=O)c1c(O)c2cc(-c3ccccc3)nc(OCC)c2c(=O)n1C`, the growth is 95.6%.

`O=C(NC1CCCC1)c1ccc(N2CCC(NCc3cccc(C(F)(F)F)c3)CC2)cc1`: the growth is 85.3%.

Consider `CCCCCCCCCCCCCCCCn1cc[n+](C)c1`, for which the growth is -98.6% (active).

Take `COc1cccc2c1O/C(=C\c1ncc([N+](=O)[O-])n1C)C2=O`: the growth was 39.2%.

Regarding `COc1ccc(-c2nnc(SC/C(=N\O)c3ccccc3)o2)cc1`, the growth was 106%.

Regarding `O=C(/C=C/c1ccc(Cl)cc1)c1ccc(Br)cc1`, the growth is 101%.

As for `Cc1ncc([N+](=O)[O-])n1CCOc1ccc(C(=O)/C=C/c2ccc(C(F)(F)F)cc2)cc1`, the growth was 60.1%.

As for `CC(C)(C)CC(C)(C)c1ccc(O)c(Cc2ccc(Cl)cc2Cl)c1`, the growth is -77.7% (active).

For `COc1ccc(-c2nc(-c3ccccc3)c(-c3ccccc3)[nH]2)cc1OC1CCCC1`, the growth is 70.5%.

Regarding `O=c1ccc2nc(-c3ccccc3)nn(-c3ccccc3)c-2c1`, the growth was 93.3%.

As to `O=C(NNC(=O)c1ccncc1)Nc1ccc([N+](=O)[O-])cc1`, the growth is 111%.

As to `COc1ccc(-c2nnc(SCC(=O)c3ccccc3)o2)cc1`, the growth is 92.5%.

In the case of `COc1ccc(-c2nc(-c3nc4ccc(OC)cc4[nH]3)c3ccccn23)cc1`, the growth is 57%.
